For ten compounds, growth results are on record in PubChem BioAssay (NCI).

Compounds without any hit were thinned out: in the full panel of roughly 83,000, 20% have a hit.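 The test compound was applied at a single concentration to cells in 96-well plates for 48 hours, and percent growth was recorded.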 A number with no mark means an inactive call. Active and inactive are the calls of the source. How the source made its calls: active means growth percent below 10; inactive means the rest.

Some test systems named below: HT29 colon; SNB-75 CNS; SNB-19 CNS; PC-3 prostate; SK-MEL-5 melanoma; UACC-62 melanoma; LOX IMVI melanoma; SK-MEL-28 melanoma; SK-MEL-2 melanoma; EKVX NSCLC; SN12C renal; UO-31 renal; TK-10 renal; ACHN renal; CAKI-1 renal; A498 renal; CCRF-CEM leukemia; MOLT-4 leukemia; SR leukemia.
Common to all, as to assay: NCI-60 one-dose screen, 48 h (100 = growth as untreated, 0 = no growth, -100 = all killed)
Settings in all cases: 10 µM unless noted

Take `O=C1Cc2cc(CCn3cncn3)c(Cl)cc2N1`: the growth in the test with HT29 colon is 97.1%; with SNB-75 CNS, 63.6%; in the test with SNB-19 CNS, 74.4%; in the test on PC-3 prostate it was 86.4%; in the test with SK-MEL-5 melanoma it was 40.1%; with UACC-62 melanoma it was 68.2%. Also, the growth was 81% with LOX IMVI melanoma; 67.2% with SK-MEL-28 melanoma; 71.3% in the test with SK-MEL-2 melanoma; 29.5% in the test with EKVX NSCLC; 55.8% with SN12C renal; 66% in the test on UO-31 renal. Also, the growth in the test with TK-10 renal was 122%; in the test on ACHN renal, 74.6%; in the test with CAKI-1 renal, 60%; with A498 renal it was 47.1%.

As to `O=[N+]([O-])c1ccc(N/N=C\c2ccccc2[N+](=O)[O-])nc1`, the growth in the test with HT29 colon was 104%; in the test on SNB-75 CNS it was 103%; in the test on SNB-19 CNS, 99.4%; in the test with PC-3 prostate it was 99.7%; in the test with SK-MEL-5 melanoma, 105%; in the test with UACC-62 melanoma it was 96.7%. Further, the growth in the test with LOX IMVI melanoma was 105%; with SK-MEL-28 melanoma, 110%; in the test with EKVX NSCLC it was 101%; with SN12C renal, 103%; with UO-31 renal it was 97.8%; with TK-10 renal, 116%. Moreover, the growth with ACHN renal was 102%; in the test with CAKI-1 renal, 83%; with A498 renal, 83.4%; with CCRF-CEM leukemia it was 97.8%; in the test with MOLT-4 leukemia, 93.5%; with SR leukemia it was 92.4%.

On to `CCCCOc1ccc(C(C)(C)c2ccc(OCCCC)cc2)cc1`, for which the growth in the test on HT29 colon is 102%; in the test on SNB-75 CNS, 97.6%; in the test on SNB-19 CNS, 108%; with PC-3 prostate, 99.9%; in the test with SK-MEL-5 melanoma, 111%; in the test on UACC-62 melanoma, 106%. The growth in the test on LOX IMVI melanoma was 101%; in the test with SK-MEL-28 melanoma it was 107%; in the test on SK-MEL-2 melanoma it was 96.9%; in the test on EKVX NSCLC it was 143%; in the test with SN12C renal, 100%; with UO-31 renal it was 80.5%. The growth in the test with TK-10 renal was 107%; in the test with ACHN renal, 109%; with A498 renal it was 126%; with CCRF-CEM leukemia, 97.7%; with MOLT-4 leukemia, 99.7%; in the test with SR leukemia it was 92.6%.

For `O=C(c1ccccc1)c1ccco1`, the growth was 103% with HT29 colon; 80.3% in the test with SNB-75 CNS; 93.1% in the test on SNB-19 CNS; 95.4% in the test with PC-3 prostate; 106% in the test with SK-MEL-5 melanoma; 93% in the test on UACC-62 melanoma. Further, the growth in the test on LOX IMVI melanoma is 89.8%; in the test on SK-MEL-28 melanoma, 111%; in the test with SK-MEL-2 melanoma it was 104%; with SN12C renal, 88.4%; in the test on UO-31 renal, 88.7%; in the test on TK-10 renal it was 96%. In addition, the growth is 98.9% in the test on ACHN renal; 109% in the test on A498 renal; 93.3% in the test with CCRF-CEM leukemia; 91.7% in the test with MOLT-4 leukemia; 106% with SR leukemia.

For the compound `COc1ccc(C(=O)Nc2nc(-c3ccc(Cl)cc3)cs2)cc1`, the growth was 114% in the test with HT29 colon; 98.7% in the test with SNB-75 CNS; 104% in the test with SNB-19 CNS; 98.3% in the test with PC-3 prostate; 98.9% with SK-MEL-5 melanoma; 102% with UACC-62 melanoma. Also, the growth with SK-MEL-28 melanoma is 101%; with SN12C renal, 101%; with UO-31 renal it was 89.4%; in the test with TK-10 renal, 122%; in the test on ACHN renal it was 94.4%; in the test with CAKI-1 renal, 96.7%. Further, the growth with A498 renal is 91.5%; in the test with CCRF-CEM leukemia it was 104%; in the test on MOLT-4 leukemia, 97.9%; with SR leukemia, 105%.

With `CC(C)COCC(CN(Cc1ccccc1)c1ccccc1)N1CCCC1` (configuration not stated), the growth in the test with HT29 colon is -24.5% (active); in the test with SNB-75 CNS, 72.5%; with SNB-19 CNS, 79.1%; in the test on PC-3 prostate, 41.9%; with SK-MEL-5 melanoma, 51.4%; with UACC-62 melanoma, 81.1%. Also, the growth in the test on LOX IMVI melanoma was 47.5%; with SK-MEL-28 melanoma, 84.9%; in the test with SK-MEL-2 melanoma, 77.2%; in the test with EKVX NSCLC, 54%; in the test on UO-31 renal, 37%; with TK-10 renal, 29.9%. Further, the growth with CAKI-1 renal was 57.1%; in the test on A498 renal, 83.3%; with CCRF-CEM leukemia it was 41.7%; in the test on MOLT-4 leukemia it was 28.8%; with SR leukemia, 51.8%.

As to `CC(=O)c1ccc2c3c(n(C)c2c1)CCCC3`, the growth with HT29 colon was 92.6%; with SNB-75 CNS it was 92.1%; in the test on SNB-19 CNS, 99.6%; in the test with PC-3 prostate it was 100%; in the test with SK-MEL-5 melanoma, 102%; in the test on UACC-62 melanoma it was 96.5%. Further, the growth in the test with SK-MEL-28 melanoma was 96.5%; in the test on SK-MEL-2 melanoma it was 104%; in the test on EKVX NSCLC, 88.3%; with SN12C renal, 97.2%; in the test on UO-31 renal, 112%; with TK-10 renal it was 85.4%. Moreover, the growth with ACHN renal is 105%; in the test with CAKI-1 renal, 102%; in the test on A498 renal it was -76.1% (active); with CCRF-CEM leukemia, 86.6%; with MOLT-4 leukemia it was 76.5%; in the test with SR leukemia, 92.1%.

In the case of `C[C@]12CC[C@@H]3c4ccc(O)c([N+](=O)[O-])c4CC[C@H]3[C@@H]1CC[C@@H]2NS(=O)(=O)c1ccc(C(F)(F)F)cc1`, the growth is 48% in the test with HT29 colon; 40.5% in the test on SNB-75 CNS; 48.7% in the test on SNB-19 CNS; 24.2% in the test on PC-3 prostate; 20.4% with SK-MEL-5 melanoma; 36.1% in the test with UACC-62 melanoma. In addition, the growth in the test with SK-MEL-28 melanoma was 43.5%; in the test with SN12C renal it was 17.8%; in the test on UO-31 renal it was -90.1% (active); in the test with TK-10 renal it was 46.5%; with ACHN renal it was 3% (active); with A498 renal, 46.3%. In addition, the growth is 18.3% in the test on CCRF-CEM leukemia, 3.51% (active) in the test with MOLT-4 leukemia and -8.8% (active) in the test on SR leukemia.

Regarding `O=C(O)c1ccc(NC(=O)c2ccc(Nc3ccnc(C(F)(F)F)c3)cc2)cc1`, the growth was 109% in the test with HT29 colon; 98.7% in the test with SNB-75 CNS; 99.7% with SNB-19 CNS; 99.4% in the test with PC-3 prostate; 101% with SK-MEL-5 melanoma; 107% in the test on UACC-62 melanoma. Further, the growth in the test on SK-MEL-28 melanoma was 106%; in the test with SN12C renal it was 104%; in the test on UO-31 renal, 84.5%; with TK-10 renal, 105%; in the test on ACHN renal, 98.9%; in the test on CAKI-1 renal, 108%. Besides, the growth in the test with A498 renal was 105%; in the test on CCRF-CEM leukemia it was 120%; with MOLT-4 leukemia, 94.5%; with SR leukemia, 90%.

As for `c1ccc(-c2nnc(Nc3nnc(-c4ccccc4)s3)s2)cc1`, the growth was 106% in the test with HT29 colon; 93.4% in the test on SNB-75 CNS; 111% with SNB-19 CNS; 97.7% in the test with PC-3 prostate; 100% with SK-MEL-5 melanoma; 103% in the test on UACC-62 melanoma. Further, the growth with SK-MEL-28 melanoma was 112%; in the test on SN12C renal it was 102%; with UO-31 renal, 82.5%; in the test on TK-10 renal, 142%; in the test on ACHN renal, 96%; in the test on CAKI-1 renal, 87.9%. The growth in the test with A498 renal is 92.1%; in the test on CCRF-CEM leukemia, 95.5%; in the test on MOLT-4 leukemia, 102%; in the test with SR leukemia, 97.4%.
